# According to ChEMBL document CHEMBL3988442, “University of Dundee, Small-Polar-MMV Screening Library” (2021):
# Screen size: about 85,000 compounds; about 440 (0.52%) showed an effect of 50% or more. Only a selection was taken, and strong results are over-represented in it overall.
# Test: In vitro enzyme assay to detect hydrolysis of chlorophenol red-beta-D-[…] directly proportional to the number of Toxoplasma stably expressing beta-galactosidase
# Assay type: functional, organism-based, Toxoplasma gondii
# Parameters: scale not given: in the data most compounds retested in dose-response had high values
SMILES,Percent Effect (10 µM),Percent Effect (50 µM)
COCC(C)NC(=O)CCn1cnc2sccc2c1=O (centres undefined),,-6.543%
CC(=O)N1CCC(c2n[nH]cc2-c2ccnc(N)c2)C1 (centres undefined),20.34%,
CN1CCC(c2n[nH]cc2-c2ccnc(N)c2)C1 (centres undefined),-7.314%,
N[C@H]1CN(CC(=O)N2CCCCC2)C[C@@H]1C1CC1,,3.394%
COc1cccc(N2Cc3nc(=O)[nH]n3C2=O)c1,-7.908%,
Cc1ccc(C(=O)N2CCN(C(C)C(N)=O)CC2)s1 (centres undefined),,98.87%
CN(C)CCCNCCC(c1ccccc1)C1CCOC(C)(C)C1.O=C(O)C(=O)O (centres undefined),13.16%,
CNC(=O)Cc1cccs1,,0.3815%
CC(C(=O)N1CCOCC1)N1CCC(CO)CC1 (centres undefined),,-3.94%
Cn1ccnc1CN1CCC(c2ccnc(-c3cccc(O)c3)c2)C1 (centres undefined),55.29%,
CCn1c(NCc2cccnc2)nc2c(C)nn(C)c2c1=O,57.44%,
COc1ccc(F)c(CN(CCCn2ccnc2)Cc2ccc(C)s2)c1.O=C(O)CC(O)(CC(=O)O)C(=O)O,53.53%,
COc1c(C)cnc(CN(C)C2CCN(C3CCOCC3)CC2)c1C,16.07%,
C1CC(c2noc(C3CC3)n2)CN(CCOCC2CC2)C1 (centres undefined),10.99%,
CN(C)S(=O)(=O)NCC(O)c1cccc(C(F)(F)F)c1 (centres undefined),,2.973%
OC1CN(Cc2ccc(OCc3ccccn3)cc2)C1,,-10.4%
CN(C)S(=O)(=O)CCCN1CCC2(CCCNC2=O)C1 (centres undefined),,25.69%

SMILES,Percent Effect (10 µM),Percent Effect (50 µM)
CCS(=O)(=O)CCNC(C)(CO)C1CCCCC1 (centres undefined),,-6.595%
O=C(CCCc1cn[nH]c1)N1CCS(=O)(=O)CC1,,-1.399%
CC(C)COCCC(=O)Nc1c(-c2ccc(F)cc2)ncn1C,2.891%,
CCNC(=O)C1CCN(C(=O)Cc2cccc(O)c2)C1 (centres undefined),,-5.389%
COCC(C)(CCO)NCc1c(C)noc1C (centres undefined),,-23.44%
COCC(C)(CCO)NCc1cccc(F)c1 (centres undefined),,2.377%
c1cnc(-c2nn3c(CN4CCOCC4)nnc3s2)cn1,68.89%,
O=C(NCCCn1cccn1)N1CCSCC1,,12.95%
NS(=O)(=O)c1cccnc1NC1CCc2ccccc21 (centres undefined),,16.24%
Cc1c(NC(=O)c2ccc(Br)cc2)c(C(=O)N(C)C)nn1C,46.94%,
Cc1ncc(CNC(C)(C)CO)c2cc(C(=O)c3ccc(Br)cc3)oc12,20.02%,
CCn1nc(C)c2nc(C(C)C)nc(NC)c21,39.93%,
CC(C)(C)CC1CCCN1S(N)(=O)=O (centres undefined),,-15.84%
CCn1cc(CN(C)S(=O)(=O)c2ccc(C(C)C)cc2)cn1,71.72%,
Cc1nc(-n2nc(C3CC3)cc2NC(=O)C(C)C)[nH]c(=O)c1C,79.17%,
CCCOc1ccccc1CCCNc1ncnc2oc(C)nc12,12.3%,
COc1c(C(=O)N2CCOCC2)cnc2c1c(C)nn2C,-14.92%,
